# Nrf2 activator: Nrf2 pathway activation. hit rate 0.31% among 410,000. AREc32 ARE-luciferase reporter (MCF7-derived line), luminescence, 24 h. Potency, µM (series often up to 46.1 µM), for inactives: top-dose activation, most hits filed as activators; further: potency means the concentration at half of the fitted maximal effect; % of control where 0% means no effect; nearly all actives have a fitted effect of over 65% in size
#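 Each well held 1000 AREc32 cells, which were incubated with compound for 24 hr at 37 deg C after overnight attachment, and ARE reporter activity was quantified by firefly luciferase luminescence.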
# D3 ag: agonists of human D3 dopamine receptor. D3R DiscoveRx beta-arrestin cells, luminescence, 90 min. max activation, %. hit rate 0.58% among 410,000. AID 652048; in the data active means max activation above about 30%; further: 0% is about no effect
# Target sequence (P35462 whole entry, looked up): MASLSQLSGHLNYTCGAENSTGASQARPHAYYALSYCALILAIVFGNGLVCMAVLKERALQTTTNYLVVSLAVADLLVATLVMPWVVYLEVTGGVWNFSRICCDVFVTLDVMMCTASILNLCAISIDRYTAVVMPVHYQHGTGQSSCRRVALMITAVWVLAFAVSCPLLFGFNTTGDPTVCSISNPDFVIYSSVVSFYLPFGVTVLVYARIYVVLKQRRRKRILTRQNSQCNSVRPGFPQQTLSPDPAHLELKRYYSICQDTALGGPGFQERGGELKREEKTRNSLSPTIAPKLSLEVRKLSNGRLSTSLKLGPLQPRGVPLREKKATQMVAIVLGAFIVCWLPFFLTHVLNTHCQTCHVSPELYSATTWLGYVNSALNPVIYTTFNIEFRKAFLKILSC
#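 Agonist mode: compounds and dopamine controls were applied to plated cells for 90 min at 37 degrees C after an overnight attachment at 1500 cells/well. Luminescent read-out followed 30 - 60 minutes at room temperature with DiscoveRx detection reagent.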
# D3 antag: blocks the human D3 dopamine receptor; D3R cells, DiscoveRx beta-arrestin luminescence, antagonist mode; hits give low values; max response, negative = inhibition, %; hit rate 2.5% among 360,000; in the data active means max response below about -50%; inconclusive means no clear call, values can overlap the other calls; further: on the % scale 0 is the no-effect control and ±100 the full control effect
#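 Cells plated overnight at 1500 cells/well, then exposed to library compounds with dopamine controls for 90 minutes at 37 degrees C. DiscoveRx reagent added for 30–60 minutes at room temperature; luminescence read, quantitative HTS format.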
# GRP78 ERSR act: induces the endoplasmic reticulum stress response in human glioma cells. U87-MG GRP78 promoter luciferase reporter, 16 h. Potency, µM, inactives show top-dose activation, actives largely listed as activators. hit rate 0.02% among 420,000; further: potency means the concentration at half of the fitted maximal effect; series mostly up to about 76 µM; % of control where 0% means no effect; nearly all actives have a fitted effect of over 35% in size
#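 Stably transfected U87-MG glioma cells carrying a GRP78-based luciferase sensor; 16 h compound incubation. Luminescence end-point read 10 min after Bright-Glo addition at room temperature.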
# * hit, by the source's call; ? = inconclusive; / = no result shown. Most compounds without a hit are left out; they make up all but 3% or so of the library. Unless noted, the call rests on the fitted dose curve; in most records, active means well fitted curve in the direction sought with a large enough effect; inconclusive means small, poorly fitted or top-dose-only effect, or another doubt; inactive means no such curve, though single readings can be large; an effect the other way counts as inactive or inconclusive.
SMILES,Nrf2 activator,D3 ag,D3 antag,GRP78 ERSR act
CN(C)c1ccc(/C=C/c2ccnc3ccccc23)cc1Cl,/,/,/,-4%
CC(C)(C)n1nnnc1C(c1ccnc2ccccc12)N1CCN(C/C=C/c2ccccc2)CC1 (configuration not stated),0%,-10,2,-2%
CCCCCn1c(=S)[nH]c2cc(C(=O)N3CCN(C(=O)OCC)CC3)ccc2c1=O,-1%,3,-90*,-2%
COc1cccc(C(=O)Nc2ccc3nc4n(c(=O)c3c2)CCCC4)c1,1%,22,10,5%
O=C(Nc1cccc(C(F)(F)F)c1)Oc1ccc(Cl)c2cccnc12,7%,-30,-62*,-8%
CCC1(C)Cc2c(C#N)c(N)sc(=S)c2CO1 (configuration not stated),0%,-6,-85*,-3%
COc1cc(C(=O)Nc2ccc(S(=O)(=O)Nc3nccc(C)n3)cc2)cc(OC)c1OC,1%,4,-18,32µM*
CC(C)(C)n1nnnc1C(C1CC1)N1CCN(C/C=C/c2ccccc2)CC1 (configuration not stated),-1%,-2,?,-4%
CCCn1cc(S(=O)(=O)c2cccc(Cl)c2)c(=O)c2cc(F)c(N3CCOCC3)cc21,0%,-4,/,-4%
COc1ccc(NC(=O)N(CCC(C)C)C(C)c2ccccn2)c(OC)c1 (configuration not stated),0%,-5,-53*,-6%
CC(/C=C/C(=O)c1ccc(C)cc1)=C\c1ccccc1,11µM*,3,-61*,-2%
CCOC(=O)Cc1csc(NC(=O)CSc2nnc(C3CC3)n2C)n1,2%,1,-50*,-2%
COc1ccc(C(=O)NCC(c2ccc(N(C)C)cc2)N2CCCC2)c(OC)c1 (configuration not stated),3%,-20,/,-6%
Nc1nonc1N/N=C\c1ccccc1,-1%,-5,-26,-4%
COc1ccc(OC)c(C2=Nn3c(nnc3-c3cc(C)[nH]n3)SC2)c1,4%,2,15,1%
C(=C\c1ccccc1)/CN1CCN(C(c2ccccc2)c2nnnn2C2CCCC2)CC1 (configuration not stated),4%,-11,?,-6%
COc1nc(NC(C)C)nc(N(C#N)CN2C(=O)c3ccccc3S2(=O)=O)n1,19%,-3,-58*,-3%
CN(C)c1ccc(C=Nc2ccc(/C=C3\C=Cc4ccccc43)cc2)cc1,/,/,/,-3%
Cc1cc2c(c(-c3ccc(Cl)cc3)c1)OC(CNC(=O)Cc1c(C)noc1C)C2 (configuration not stated),/,/,/,-4%
Cc1nc(N2CCN(Cc3ccccc3)CC2)nc2c1CCC2,0%,-17,-67*,-2%
COc1cc(OC)c(CNC2CCCCCC2)cc1Br,0%,-22,-62*,-1%
COc1ccc(C(=O)Nc2oc(-c3ccccc3)c(-c3ccccc3)c2C#N)cc1,0%,-17,-64*,-6%
CCCCN(C)C(=O)c1oc2ccc(S(=O)(=O)N3CCCCCC3)cc2c1C,3%,-6,-75*,-2%
CC(=O)Nc1cc(C(=O)N2CCCC2)ccc1Sc1ccc(C)cc1,0%,41*,34,1%
COc1cc(/C=N/NC(N)=S)cc(Br)c1OCc1ccccc1F,7%,-7,-51*,0%
SMILES,Nrf2 activator,D3 ag,D3 antag,GRP78 ERSR act
COC(=O)c1ccsc1NC(=O)CSc1nnnn1Cc1ccccc1,7.9µM*,12,12,1%
COc1ccc(Cn2c(=O)n(-c3ccc(C)cc3)c(=O)c3c2c2cc(C)ccc2n3C)cc1,0%,37*,/,-4%
COc1ccccc1C(=O)N1CCN=C1SC,0%,2,-11,-4%
O=[N+]([O-])c1ccc(NC2CCN(Cc3ccccc3)CC2)c([N+](=O)[O-])c1,5%,-4,-62*,-5%
COc1ccc(Cn2nnnc2C(c2ccccc2)N2CCN(C3CCCC3)CC2)cc1 (configuration not stated),0%,-10,-27,-5%
Cc1ccc(C)c(N2CCN(CCCNC(=O)Cn3ncc4c([nH]c5ccccc54)c3=O)CC2)c1,1%,-18,/,-3%
CCCCC(c1nnnn1CC1CCCO1)N1CCN(c2cc(Cl)ccc2C)CC1 (configuration not stated),0%,0,-86*,-4%
CC(C)CC(=O)NC(=S)Nc1nc(-c2cccc3ccccc23)cs1,4%,-9,-73*,8%
CC1CCN(CCOc2ccc(C(=O)c3ccccc3)cc2)CC1,2%,-17,-29,-4%
Cn1c2ccccc2c2nnc(SCCOc3ccccc3)nc21,/,/,/,-1%
COc1cccc(CNC(=O)CCC2CCCN(C(=O)CCC(F)(F)F)C2)c1 (configuration not stated),0%,-7,-27,1%
COc1ccc([C@H]2[C@@H]3C=CCC[C@@]3(C)C(=O)N2Cc2ccccc2)cc1Cl,6%,-21,-55*,-5%
Cc1ccnc2c(Cl)cccc12,/,/,/,-2%
CC(=O)OCCCNc1cc(Sc2nc3ccccc3s2)c2nonc2c1[N+](=O)[O-],0%,-17,-78*,-2%
C=CCc1cc(OC)ccc1OCCOCCC(C(=O)OCC)C(=O)OCC,0%,7,2,-4%
CC1CCN(CCCCOc2ccc([N+](=O)[O-])cc2)CC1,0%,-36,-29,-2%
O=C(c1cnn2c(C(F)F)cc(-c3ccccc3)nc12)N1CCN(Cc2ccc3c(c2)OCO3)CC1,6%,-12,-75*,-4%
O=C(NCc1ccc2c(c1)OCO2)c1c(-c2ccccc2)sc2ccccc12,0%,67*,47,9%
O=C(CN1CCN(S(=O)(=O)N2CCCCC2)CC1)Nc1cc(Cl)ccc1Cl,-1%,-3,-7,-4%
COC(=O)c1c(-c2ccc(N(C)C)cc2)sc2ccc(OC)cc12,3%,134*,175,0%
CCOC(=O)N1CCN(C(=O)c2ccc(-n3c(=S)[nH]c4ccccc4c3=O)cc2)CC1,0%,42*,13,2%
CCC1CN(CC(=O)NC(c2ccccn2)C(F)(F)F)Cc2cc(OC)ccc2O1 (configuration not stated),/,/,/,0%
COC(=O)c1cccc(C(=O)NCc2nc(-c3ccccc3NC(C)=O)oc2C)c1,/,/,/,-2%
Cc1nc(SCC(=O)c2ccc(Cl)cc2)c([N+](=O)[O-])[nH]1,6%,0,-66*,-4%
COc1ccc2ncc3c(-c4ccccc4)nn(-c4ccc(C)c(C)c4)c3c2c1,0%,3,/,-1%
SMILES,Nrf2 activator,D3 ag,D3 antag,GRP78 ERSR act
Cc1ccc(C(C)C)c(OCC(=O)N/N=C/c2cccn2C)c1,0%,31*,37,-4%
CCc1ccc(Sc2cc(C(=O)NCCCN3CCC(C)CC3)c3ccccc3n2)cc1,-2%,-14,/,-7%
COc1ccc(C(CNC(=O)c2ccc(Cl)c(S(=O)(=O)N3CCCC3)c2)N2CCCC2)cc1 (configuration not stated),0%,-18,-77*,-3%
CC(C)(S)C(=O)NC(CS)C(=O)O (configuration not stated),/,/,/,-4%
Cc1ccc2nc(Cl)c3cc(C(=O)NCCCN4CCCC4)sc3c2c1,22%,-11,-59*,-5%
Nc1ccc(-c2c3ccc(=O)cc-3oc3cc(O)ccc23)cc1C(=O)O,0%,-16,-55*,-2%

# Compound activity (PubChem BioAssay)
